TEAD-YAP block – TEAD-YAP interaction inhibition, primary screen, TEAD-YAP interaction inhibitor project, luminescence, HEK-TIYL cells. TEAD-Gal4/YAP UAS-luciferase luminescence. AID 1259422, 2018. inhibition, % at 9.12 µM. 640,000 tested, 1.4% active; in the data active = inhibition above about 32%;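 also: 0% = median of test compound wells and 100% = reference inhibitor wells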
MITF inh – MITF inhibitors, primary screen, biochemical, AlphaScreen, human; Microphthalmia-associated transcription factor (Homo sapiens), O75030; inhibition, % at 2.6 µM; AlphaScreen MITF homodimerization, bead proximity signal; 650,000 tested, 0.91% active; AID 1259374, 2018; in the data active = inhibition above about 50%;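 also: 0% = vehicle wells with protein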
Target sequence (O75030 whole entry, looked up): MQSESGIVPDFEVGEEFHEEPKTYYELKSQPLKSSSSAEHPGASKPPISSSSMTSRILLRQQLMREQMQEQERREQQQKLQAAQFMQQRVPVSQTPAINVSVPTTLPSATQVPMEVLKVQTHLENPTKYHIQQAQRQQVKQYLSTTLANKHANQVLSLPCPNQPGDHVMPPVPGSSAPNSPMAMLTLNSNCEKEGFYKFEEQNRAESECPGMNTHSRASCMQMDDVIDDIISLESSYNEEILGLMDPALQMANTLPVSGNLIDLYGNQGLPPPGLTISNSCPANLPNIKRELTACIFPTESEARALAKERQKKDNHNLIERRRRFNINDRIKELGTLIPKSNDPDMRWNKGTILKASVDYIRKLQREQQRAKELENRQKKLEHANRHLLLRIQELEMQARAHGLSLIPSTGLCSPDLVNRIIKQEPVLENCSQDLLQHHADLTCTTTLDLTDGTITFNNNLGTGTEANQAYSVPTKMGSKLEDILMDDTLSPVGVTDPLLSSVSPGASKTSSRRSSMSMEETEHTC
GPR151 ag – activators of human GPR151, primary screen, cell-based, PathHunter beta-arrestin, luminescence. 650,000 tested, 1% active. PathHunter beta-arrestin GPR151 cells. G-protein coupled receptor 151 (Homo sapiens), Q8TDV0. activation, % at 11.2 µM. AID 1508602, 2020; in the data active = activation above about 4.9%;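 also: 0% = median of compound wells and 100% = cells with positive control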
FBW7 act – FBW7 E3 ligase activators, primary screen, biochemical, AlphaScreen, human | 650,000 tested, 0.13% active | normalized activity (activation), % at 26.1 µM | AlphaScreen FBW7–phospho-cyclin E peptide binding, activator screen | F-box/WD repeat-containing protein 7 (Homo sapiens), Q969H0; in the data active = normalized activity above about 1.9%;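 also: purified mutant Fbw7 with reduced substrate affinity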
MITF inh conf – MITF inhibitors, retest of hits, confirmation, biochemical, AlphaScreen, triplicate; shares compounds with MITF inh; AlphaScreen MITF homodimerization, biotin/His-MITF beads; inhibition, % at 2.6 µM; 4,700 tested, 16% active; AID 1259372, 2018;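 active = inhibition above a cutoff derived from the DMSO control wells, cut at about 28% in these data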;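 also: 0% = MITF dimer wells with DMSO only; inhibitors lower the bead chemiluminescence by keeping MITF from dimerizing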
AlphaScreen DR – AlphaScreen optical interference compounds, dose response, counter-screen, biochemical, HTS; shares compounds with MITF inh; AlphaScreen optical interference counterscreen, cell-free; IC50, µM; 480 tested, 6% active; AID 1259373, 2018; call rule not given here
AlphaScreen intf2 – AlphaScreen optical interference compounds, counter-screen for MITF inhibitor project, biochemical, triplicate. shares compounds with MITF inh. LysRS AlphaScreen counterscreen, signal interference. inhibition, % at 2.6 µM. 4,700 tested, 7.6% active. AID 1259376, 2018;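 active = inhibition above a cutoff derived from the DMSO control wells, cut at about 30% in these data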
* = called active by the depositor. The list is not random: actives were taken first. Their share in the collection is about 3.5%.

Results for CCN1CCN(C(C)C(=O)NC(c2ccccc2)c2ccccc2)CC1 (stereo not drawn) ?
TEAD-YAP block: -5.5; MITF inh: 60.9*; GPR151 ag: -0.1; FBW7 act: 0.4; MITF inh conf: 10.7; AlphaScreen intf2: 13.6

How did c1ccc(-c2csc3ncnc(NCc4ccccn4)c23)cc1 do in these assays?
TEAD-YAP block: 13.1; MITF inh: -2.2; GPR151 ag: -0.4; FBW7 act: 0.2

How did Cc1coc2c(C)c3oc(=O)c(CCC(=O)O)c(C)c3cc12 do in these assays?
TEAD-YAP block: 0.1; MITF inh: 6.0; GPR151 ag: -0.5; FBW7 act: 0.0

Results for N=c1sccn1CC(=O)NC1CCCc2ccccc21 (stereo not drawn) ?
TEAD-YAP block: 8.2; MITF inh: 6.9; GPR151 ag: 0.5; FBW7 act: 0.0

What do the screens show for `COc1ccc(C(=O)OCC(=O)/C=C2/N(C)c3ccccc3C2(C)C)c(OC)c1`?
TEAD-YAP block: 1.9; MITF inh: -6.1; GPR151 ag: -2.8; FBW7 act: 0.1

What do the screens show for `COc1cc(Nc2cccc(C(=O)NCCN(C(C)C)C(C)C)n2)cc(OC)c1OC`?
TEAD-YAP block: -1.2; MITF inh: 13.5; GPR151 ag: 1.5; FBW7 act: 0.0

How did Cc1sc2ncn(CC(=O)NCC(=O)Nc3ccc4c(c3)OCO4)c(=O)c2c1C do in these assays?
TEAD-YAP block: -7.6; MITF inh: 54.9*; GPR151 ag: -1.7; FBW7 act: 0.4; MITF inh conf: -0.7; AlphaScreen intf2: 13.5

What do the screens show for `CC(=O)C1=C(O)C(=O)N(CCN2CCNCC2)C1c1ccc(F)cc1` (stereo not drawn)?
TEAD-YAP block: 1.1; MITF inh: 101.4*; GPR151 ag: -0.6; FBW7 act: 0.0; MITF inh conf: 23.0; AlphaScreen intf2: 12.8

What do the screens show for `COc1ccc(CCNC(=O)CN2CCN(Cc3nc(-c4ccco4)cs3)CC2)cc1OC`?
TEAD-YAP block: 8.3; MITF inh: 69.7*; GPR151 ag: -0.4; FBW7 act: -0.7; MITF inh conf: 28.1*; AlphaScreen DR: >6.48; AlphaScreen intf2: 11.9

How did CCCCC[C@H](O)/C=C/[C@H]1C=CC(=O)[C@@H]1CCCCCCC(=O)NCCCCCNC(=O)CCCCC1SC[C@@H]2NC(=O)N[C@H]12 (stereo partly drawn) do in these assays?
MITF inh: 123.6*; GPR151 ag: -2.3; MITF inh conf: 123.2*; AlphaScreen intf2: 100.6*

What do the screens show for `CCc1ccc(CN2CCN(S(=O)(=O)c3ccc(C)cc3)CC2)cc1`?
TEAD-YAP block: -0.2; MITF inh: 58.1*; GPR151 ag: 1.4; FBW7 act: 0.7; MITF inh conf: 7.5; AlphaScreen intf2: 7.1

What do the screens show for `CN(C)CCOCCOc1cccc2ccccc12`?
TEAD-YAP block: 14.0; MITF inh: 62.6*; GPR151 ag: -0.2; FBW7 act: -0.2; MITF inh conf: -1.2; AlphaScreen intf2: -1.1

Results for O=[N+]([O-])c1ccccc1CN1CCN(C2CCN(Cc3ccccc3)CC2)CC1 ?
TEAD-YAP block: 3.0; MITF inh: 87.6*; GPR151 ag: -1.6; FBW7 act: 0.0; MITF inh conf: 2.0; AlphaScreen intf2: 12.6

Results for Cc1c(C(=O)NN2CC(O)=C(c3ccccc3)C2=N)nc2ccccn12 ?
TEAD-YAP block: 5.7; MITF inh: 11.8; GPR151 ag: 0.4; FBW7 act: 0.1

Results for O=C(Cn1c(=S)[nH]c2ccccc2c1=O)N(CCO)Cc1ccccc1 ?
TEAD-YAP block: -2.0; MITF inh: 63.0*; GPR151 ag: -0.6; FBW7 act: 0.0; MITF inh conf: 1.1; AlphaScreen intf2: 3.2

How did COc1ccccc1-c1csc(NC(=O)/C=C/c2ccccc2)n1 do in these assays?
TEAD-YAP block: -6.8; MITF inh: 7.2; GPR151 ag: 0.3; FBW7 act: 0.3

Results for CC1CCCN(C(=O)c2cccc(Cl)c2)C1 (stereo not drawn) ?
TEAD-YAP block: -2.0; MITF inh: -2.5; GPR151 ag: 1.2; FBW7 act: 0.3

How did CC(=O)NS(=O)(=O)c1ccc(NC(=O)c2ccc([N+](=O)[O-])o2)cc1 do in these assays?
TEAD-YAP block: 11.5; MITF inh: 64.1*; GPR151 ag: 3.0; FBW7 act: -0.1; MITF inh conf: 40.4*; AlphaScreen DR: >6.61; AlphaScreen intf2: -5.1

How did c1ccc(Oc2cccc(OCCn3cncn3)c2)cc1 do in these assays?
TEAD-YAP block: -9.6; MITF inh: 67.2*; GPR151 ag: 4.5; FBW7 act: 0.0; MITF inh conf: -2.3; AlphaScreen intf2: 5.7

What do the screens show for `CC(=O)c1cccc(OCCN2CCN(C)CC2)c1`?
TEAD-YAP block: -8.1; MITF inh: 57.0*; GPR151 ag: -0.1; FBW7 act: -0.1; MITF inh conf: 9.0; AlphaScreen intf2: 16.0

What do the screens show for `O=S(=O)(NCC(c1cccs1)S(=O)(=O)c1ccc(Cl)cc1)c1cccs1` (stereo not drawn)?
TEAD-YAP block: 5.8; MITF inh: 73.3*; GPR151 ag: -0.4; FBW7 act: 0.6; MITF inh conf: 18.1; AlphaScreen intf2: 3.3

How did OCC1CCCN1c1cc(Nc2ccc(N3CCOCC3)cc2)ncn1 (stereo not drawn) do in these assays?
TEAD-YAP block: -6.8; MITF inh: 9.8; GPR151 ag: -1.7; FBW7 act: 0.2

What do the screens show for `COc1cc(NS(=O)(=O)c2ccc(NC(=O)COc3ccc(C)cc3Br)cc2)nc(OC)n1`?
TEAD-YAP block: -3.8; MITF inh: 11.1; GPR151 ag: -2.6; FBW7 act: 0.3

Results for Fc1ccccc1CN1CCN(C2CCN(Cc3ccccc3)CC2)CC1 ?
TEAD-YAP block: -1.0; MITF inh: 7.0; GPR151 ag: 2.5; FBW7 act: 0.0

Results for N#Cc1c(-c2ccc(Br)cc2)cc(C2CC2)nc1SCC(=O)c1ccccc1 ?
TEAD-YAP block: -3.7; MITF inh: 66.4*; GPR151 ag: -0.4; FBW7 act: -0.2; MITF inh conf: -7.1; AlphaScreen intf2: 15.7

What do the screens show for `COCCCNC(=O)/C(C#N)=C/c1ccc(-c2ccc(C(=O)O)c(Cl)c2)o1`?
TEAD-YAP block: 2.3; MITF inh: 63.5*; GPR151 ag: 1.7; FBW7 act: -0.1; MITF inh conf: 66.7*; AlphaScreen DR: >6.48; AlphaScreen intf2: -4.1

What do the screens show for `O=C(O)CN1CC2([N+](=O)[O-])C=CCC([N+](=O)[O-])(C1)C2` (stereo not drawn)?
TEAD-YAP block: 0.7; MITF inh: 55.0*; GPR151 ag: 2.1; FBW7 act: 0.0; MITF inh conf: 4.6; AlphaScreen intf2: 27.6

What do the screens show for `COc1ccc(C[C@@H]2NC(=O)[C@H]3CN(C(=O)NC4CCCCC4)CCN3C2=O)cc1`?
TEAD-YAP block: 6.9; MITF inh: 73.4*; GPR151 ag: 0.6; FBW7 act: 0.6; MITF inh conf: 61.6*; AlphaScreen DR: >6.48; AlphaScreen intf2: -4.4
